Calls of active or inactive are those of the source. Calls follow the shape of the dose curve; as a rule, active = well fitted curve in the direction sought with a large enough effect in the repeat runs; inconclusive = weak or mixed curves; inactive = flat fitted curve, though single readings scatter.
Experiment: qHTS assay to test for compound auto fluorescence at 535 nm (green) in HEK293 cells (AID 720680)
Conditions: green autofluorescence 485/535 nm; series mostly up to 91.3 µM
From the text: U.S. Tox21 Program National Center for Advancing Translational Sciences [NCATS] NIH Chemical Genomics Center [NCGC] U.S. Environmental Protection Agency [EPA] National Institutes of Environmental Health Sciences [NIEHS] National Toxicology Program [NTP] U.S. Food and Drug Administration [FDA] Tox21 Assay Overview: Compound auto fluorescence often interferes with screening of the compound library against various biological targets and signaling pathways. Some of these compounds may have fluorophoric properties. Such properties may interfere with the assay outputs resulting in false positives and/or negatives. To decrease such complications and ensure the compound activities are relevant in terms of biological response, the Tox21 10K compound library was screened for auto fluorescence. From the fluorophores used as reporter signals in our screening assays, the auto fluorescence equivalencies of compounds against three fluorophores have been evaluated: Triamterene, Fluorescein and Rose Bengal sodium for blue, green and red fluorescence, respectively. The fluorescence intensities were measured using Excitation/Emission wavelengths at 405/460nm, 485/535nm and 540/590nm for blue, green and red labels, respectively. This assay includes the green fluorescence data.
Tox21 Assay Protocol Summary: 2,000 HEK293 cells in 5 uL of culture medium containing 10% dialyzed FBS per well were dispensed into black wall/clear bottom 1536-well plates using a Multidrop Combi Dispenser (Thermo Scientific). The assay plates were incubated for 4-5 hr at 37C to allow cell attachment to the well bottom, followed by the transfer of 23 nL compound or DMSO vehicle by a pintool work station (Kalypsys, San Diego, CA). After the assay plates were incubated overnight at 37C and 5% CO2, fluorescence intensities in the assay plates were measured by an Envision (PerkinElmer, Shelton, CT) plate reader using three labels for measuring blue, green and red fluorescence at […] 460, 535 and 590nm respectively.

| Structure (SMILES) | outcome |
| --- | --- |
| S=c1nc[nH]c2nc[nH]c12 | inactive |
| O=C(c1ccc(O)cc1)c1ccc(O)cc1O | inactive |
| c1ccc2ccccc2c1 | inactive |
| C/C=C(C)/C=C/C=C(C)C | inactive |
| C=C(C)C(=O)OCCCCCCCCCCCC | inactive |
| O=S(=O)(O)CCS | inactive |
| Nc1c(S(=O)(=O)O)cc(Br)c2c1C(=O)c1ccccc1C2=O | inactive |
| Clc1ccc(Cl)c(Cl)c1Cl | inactive |
| CC(C)NCC(O)COc1cccc2ccccc12 (stereo not given) | inactive |
| ClC1=C(Cl)C(Cl)(Cl)C(Cl)=C1Cl | inactive |
| CN(CCOc1ccc(CC2SC(=O)NC2=O)cc1)c1ccccn1 (stereo not given) | inactive |
| CCCCCCCCCCCCN | inactive |
| COCC(=O)O | inactive |
| COC(=O)Nc1nc2ccc(Sc3ccccc3)cc2[nH]1 | inactive |
| O=Nc1ccc(O)cc1 | inactive |
| O=S(=O)(O)c1cc(S(=O)(=O)O)c2c(N=Nc3ccccc3)c(O)ccc2c1 | inactive |
| CC1CC(OC(=O)c2ccccc2O)CC(C)(C)C1 (stereo not given) | inactive |
| CC1(C)CC(N=C=O)CC(C)(CN=C=O)C1 (stereo not given) | inactive |
| O=S(=O)(Oc1ccc(Cl)cc1Cl)c1ccccc1 | inactive |
| CC(C)(CO)COC(=O)C(C)(C)CO | inactive |

| Structure (SMILES) | outcome |
| --- | --- |
| O=c1c(-c2ccc(O)cc2)coc2cc(O)ccc12 | inactive |
| CCOC(=O)C1OC1c1ccccc1 (stereo not given) | inactive |
| OC[C@@H](O)[C@@H](O)[C@H](O)[C@@H](O)CO | inactive |
| O=[N+]([O-])c1cccc(Cl)c1 | inactive |
| Oc1ccc2ccccc2c1 | inactive |
| CCCCOCCOCCOC(=O)CCCCC(=O)OCCOCCOCCCC | inactive |
| O=C(Cl)c1c(Cl)c(Cl)c(C(=O)Cl)c(Cl)c1Cl | inactive |
| C[C@@H]1O[C@@H](OC[C@H]2O[C@@H](Oc3c(-c4ccc(O)c(O)c4)oc4cc(O)cc(O)c4c3=O)[C@H](O)[C@@H](O)[C@@H]2O)[C@H](O)[C@H](O)[C@H]1O | inactive |
| O=[N+]([O-])c1cc(N(CCO)CCO)ccc1NCCO | inactive |
| Oc1c(Cl)cc(Cl)c(Cl)c1Cl | inactive |
| CCc1ccc(O)cc1 | inactive |
| C=C(C)C(=O)OCCCCCC | inactive |
| CCCCC(CC)COC(=O)CCCCCCCC(=O)OCC(CC)CCCC (stereo not given) | inactive |
| OCCOCCOCCOCCO | inactive |
| CN(C)c1cccc(O)c1 | inactive |
| CC(=O)[C@@]1(O)CC[C@H]2[C@@H]3CCC4=CC(=O)CC[C@]4(C)[C@H]3CC[C@@]21C | inactive |
| Cc1cc(O)cc(C)c1Cl | inactive |
| CC1=C(/C=C/C(C)=C/C=C/C(C)=C/CO)C(C)(C)CCC1 | inactive |
| NCCc1ccc(O)c(O)c1 | inactive |
| O=C(O)c1ccc([N+](=O)[O-])cc1 | inactive |
